The text below walks through data of paper PMC4336329 (PLoS ONE, 2015).

The whole screen tested about 310,000 compounds, of which about 14,000 (4.5%) showed an effect of 50% or more. The effect is printed as a negative number. The full list was thinned out, with strong results kept by preference.
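Note: peak tail current of the secondary pulse compared with the same well before compound.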

This assay deals with human ether-à-go-go-related gene (hERG) potassium channel (human, UniProt Q12809). Put plainly: primary screen, population patch clamp on CHO cells stably expressing hERG; higher = less effect of the substance.
human ether-à-go-go-related gene (hERG) potassium channel, sequence (Q12809 whole entry, looked up): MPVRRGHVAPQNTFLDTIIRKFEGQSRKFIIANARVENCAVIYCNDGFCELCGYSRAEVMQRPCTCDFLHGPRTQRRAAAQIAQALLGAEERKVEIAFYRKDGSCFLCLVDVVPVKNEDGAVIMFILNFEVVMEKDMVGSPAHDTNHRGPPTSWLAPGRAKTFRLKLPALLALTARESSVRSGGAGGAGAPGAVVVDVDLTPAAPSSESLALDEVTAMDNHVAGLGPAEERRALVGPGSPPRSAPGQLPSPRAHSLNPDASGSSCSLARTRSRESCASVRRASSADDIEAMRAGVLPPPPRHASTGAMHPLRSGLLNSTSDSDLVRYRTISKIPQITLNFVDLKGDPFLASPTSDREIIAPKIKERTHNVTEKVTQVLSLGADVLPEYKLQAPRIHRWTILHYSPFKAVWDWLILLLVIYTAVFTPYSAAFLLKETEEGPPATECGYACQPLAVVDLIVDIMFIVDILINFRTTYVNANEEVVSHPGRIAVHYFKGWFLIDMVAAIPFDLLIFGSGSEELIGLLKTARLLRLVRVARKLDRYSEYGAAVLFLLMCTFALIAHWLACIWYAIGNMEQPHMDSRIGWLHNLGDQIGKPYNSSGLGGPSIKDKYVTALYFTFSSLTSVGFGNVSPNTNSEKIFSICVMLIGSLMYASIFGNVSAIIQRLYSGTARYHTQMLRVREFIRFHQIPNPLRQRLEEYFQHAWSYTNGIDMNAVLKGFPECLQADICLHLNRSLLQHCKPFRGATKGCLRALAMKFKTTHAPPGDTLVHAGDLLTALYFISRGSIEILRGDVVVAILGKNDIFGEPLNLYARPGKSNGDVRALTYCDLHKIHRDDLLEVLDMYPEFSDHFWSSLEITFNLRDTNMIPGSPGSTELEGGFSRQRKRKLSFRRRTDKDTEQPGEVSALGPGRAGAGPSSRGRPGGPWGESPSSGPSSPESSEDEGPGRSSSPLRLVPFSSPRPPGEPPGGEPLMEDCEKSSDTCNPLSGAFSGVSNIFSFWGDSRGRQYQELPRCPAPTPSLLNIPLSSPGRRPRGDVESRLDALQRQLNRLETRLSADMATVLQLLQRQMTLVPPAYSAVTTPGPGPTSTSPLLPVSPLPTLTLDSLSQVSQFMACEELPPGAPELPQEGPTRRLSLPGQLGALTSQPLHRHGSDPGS
As for `Fc1ccc(C(c2nnnn2C2CCCC2)N(Cc2ccco2)CC2CCCO2)cc1` (stereo not shown), the “hERG current change (%, negative = inhibition) at 10uM” value is on record as -28%.
As for `COc1ccccc1/C=N/Nc1nc(C)c(C(C)=O)s1`, the figure is 5%.
As for `C=CCOc1ccc2ccccc2c1CNn1cn[nH]c1=S`, the figure is -8.17%; as for `O=C(NC1CCS(=O)(=O)C1)c1ccc(S(=O)(=O)N2CCCCC2)cc1` (stereo not shown), 1.86%; as for `CCOCCN1CCN(C2c3ccccc3CSc3ccccc32)CC1.O=C(O)C(=O)O` (stereo not shown), -30.3%.
With `COc1ccc(Br)cc1CNCCc1ccc2c(c1)OCO2` the figure was -60.7%; with `CCOC(=O)C1CCN(CCC(=O)Nc2ccc(C)cc2)CC1`, -32.4%.
For `CC(=O)NS(=O)(=O)c1ccc(NC(=S)NC(=O)c2ccco2)cc1`, the “hERG current change (%, negative = inhibition) at 10uM” value is on record as 2.54%.
Turning to `Clc1ccc2c(NNc3ccccc3Cl)ccnc2c1`, the “hERG current change (%, negative = inhibition) at 10uM” value is reported as 7.9%.
With `Oc1c(Br)cc(C2N=C(c3ccccc3Cl)NO2)cc1Br` (stereo not shown) the figure was -2.5%; with `Oc1nc(Nc2ccc(Cl)cc2Cl)sc1/C=C1\C=Nc2ccccc21`, 9.08%; with `CC(=O)c1cc(C(=O)Nc2ccc3ccccc3c2)c(C)o1`, 13.8%.
With `CCN(CC)CCn1cnc2c1c(=O)n(CCOC(=O)c1cc(OC)c(OC)c(OC)c1)c(=O)n2C.Cl` the figure was -60.3%; with `CN(Cc1ccccc1)C(=O)CCC1CCN(S(=O)(=O)N(C)C)CC1`, -18.4%.
On to `O=C(/C=C/c1ccco1)N1CCN(S(=O)(=O)/C=C/c2ccccc2)CC1`, for which the “hERG current change (%, negative = inhibition) at 10uM” value is reported as -45%.
On to `O=C1N=C(N2CCOCC2)S/C1=C\C=C/c1ccccc1`, for which the “hERG current change (%, negative = inhibition) at 10uM” value is given as -58.2%.
Consider `COCCNC(=O)c1cc2nc(-c3ccccc3)cc(C)n2n1`, for which the “hERG current change (%, negative = inhibition) at 10uM” value was 7.82%.
As for `COc1ccc(C(=O)N/N=C(\C)c2ccc3c(c2)C2C=CCC2C(c2ccccc2)N3)cc1` (stereo not shown), the figure is -1.79%; as for `CCOc1cc(N2CCOCC2)c(OCC)cc1NC(=O)CN1C(=O)NC(Cc2ccccc2)C1=O` (stereo not shown), -25.5%.
As for `Cl.O=C(c1ccco1)N1CCN(C(c2ccccc2Cl)c2nnnn2CC2CCCO2)CC1` (stereo not shown), the figure is -12.3%; as for `COc1cc(O)c(C(CCN2CCCC(C)C2)c2cc(OC)c(OC)c(OC)c2)c(OC)c1` (stereo not shown), 5.07%.
With `Cc1ccc(C(=O)C(C)OC(=O)Cc2c[nH]c3ccccc23)cc1` (stereo not shown) the figure was 1.64%.
In the case of `O=C1CCCC(=O)C1=C1SCCCS1`, the “hERG current change (%, negative = inhibition) at 10uM” value is -5.96%.
Take `CCOC(=O)c1c(NC(=O)CCc2ccc(CC)o2)sc(C)c1C`: the “hERG current change (%, negative = inhibition) at 10uM” value was determined as 1.97%.
As for `O=C(c1ccc2c(c1)OCCO2)N1CCN(c2ncc(C(F)(F)F)cc2Cl)CC1`, the “hERG current change (%, negative = inhibition) at 10uM” value came to -41.3%.
With `O=C(O)/C=C\C(=O)O.OCCN1CCN(CC/C=C2/c3ccccc3CSc3ccccc32)CC1` the figure was -12.2%.
Take `Cc1ccc(CN2C3CCCC2CC(NC(=S)NCc2ccccc2)C3)cc1` (stereo not shown): the “hERG current change (%, negative = inhibition) at 10uM” value is reported as -72.4%.
With `CCN(CC)P(=O)(c1ccccc1)c1c(C)nc2ccccn12` (stereo not shown) the figure was -3.24%.
With `Cc1noc(C)c1S(=O)(=O)N1CCN(c2ccc([N+](=O)[O-])cc2)CC1`, the “hERG current change (%, negative = inhibition) at 10uM” value was -69%.
As for `COc1ccccc1CNC(=O)c1cccc(N(C)C)c1`, the figure is -2.52%; as for `CCOC(=O)C1(CCCc2ccccc2)CCN(Cc2cn(CC)nc2C)CC1`, -74.1%; as for `O=C(NC(=S)Nc1ccc(N2CCOCC2)cc1)c1cncc(Br)c1`, 19.5%.
With `CC1CCCC(C)N1CCCNC(=O)c1ccc2c(c1)NC(=O)c1ccccc1S2` (stereo not shown) the figure was 4.54%.
For `Cc1ccc(-n2cc(CN3CCC(CO)(Cc4ccccc4)CC3)cn2)cc1`, the “hERG current change (%, negative = inhibition) at 10uM” value is given as -65.1%.
With `CCOc1ccccc1N1CC(C(=O)Nc2cc(Cl)ccc2-n2cncn2)CC1=O` (stereo not shown) the figure was -10.3%; with `Cn1ncc(Br)c1NC(=O)Nc1ccc(OC(F)(F)F)cc1`, 8.82%; with `O=C(NCc1cccnc1)C(Cl)(Cl)Cl`, 0.208%.
With `Cc1ccc(C(=O)N/C(=C\c2ccccc2)C(=O)OCc2ccccc2)cc1` the figure was -50.7%; with `O=C1CCCC(O)=C1N=Nc1cccc(S(=O)(=O)N2CCOCC2)c1`, -1.24%; with `Cl.O=C(CN1CCCC(O)C1)N1c2ccccc2Sc2ccc(C(F)(F)F)cc21` (stereo not shown), -7.16%.
For `CCC(C)(C)n1nnnc1C(c1ccc2ncccc2c1)N1CCCC(C)C1` (stereo not shown), the “hERG current change (%, negative = inhibition) at 10uM” value turned out to be -13.6%.
As for `CCN(CC)S(=O)(=O)c1cccc(-c2nnc(SCC(=O)c3ccc(Cl)s3)n2C)c1`, the figure is -52.7%.
As for `CCOC(=O)/C(C#N)=N/Nc1ccc(S(=O)(=O)Nc2cc(OC)nc(OC)n2)cc1`, the figure is -13.1%.
